Source: article PMC5540273 (PLoS ONE, 2017)

Each molecule was assayed on MYLK2.
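Also: kd values determined as follow-up on hits from a single-replicate KINOMEscan panel screen.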

Row | Compound | Kd
1 | O=C(Nc1n[nH]c2nc(-c3nccs3)c(Br)cc12)C1CCCC1 [SB-742609] | 130 nM
2 | O=C(Nc1n[nH]c2nc(-c3nccs3)c(Br)cc12)C1CC1 [SB-742251] | 160 nM
3 | O=C(Nc1n[nH]c2cc(-c3cccc(F)c3F)ccc12)C1CC1 [SB-733894] | 92 nM

The molecules below were run on PDGFRA.

Row | Compound | Kd
4 | Cn1ccc2ncnc(Oc3ccc(NC(=O)Nc4ccccc4)cc3)c21 | 25 nM
5 | Cc1cccc(-c2nc(-c3ccc(S(C)(=O)=O)cc3)sc2-c2ccnc(NCCc3ccccc3)c2)c1 | 550 nM
6 | CC(=O)Nc1nc2cnc(Nc3cc(NC(=O)c4cccc(CCC#N)c4)ccc3C)nc2s1 | > 10000 nM
7 | O=C(Nc1ccccc1)Nc1cccc(Oc2ccc3nccn3n2)c1 | 3.6 nM

These molecules were tested on PDGFRB.

Row | Compound | Kd
8 | Cn1ccc2ncnc(Oc3ccc(NC(=O)Nc4ccccc4)cc3)c21 | 16 nM
9 | CC(C)(C)c1ccc(C(=O)Nc2cn3cc(-c4cccnc4)ccc3n2)cc1 | 220 nM
10 | Cc1cccc(-c2nc(-c3ccc(S(C)(=O)=O)cc3)sc2-c2ccnc(NCCc3ccccc3)c2)c1 | 68 nM
11 | COC(=O)c1c(-c2ccccc2)c2cc(OC)ccc2c(=O)n1Cc1ccccc1 | 110 nM
12 | Cc1ccc(NC(=O)Nc2cc(C(C)(C)C)nn2-c2ccccc2)cc1 [GSK1014915] | 340 nM
13 | CC(=O)Nc1nc2cnc(Nc3cc(NC(=O)c4cccc(CCC#N)c4)ccc3C)nc2s1 | > 10000 nM
14 | O=C(Nc1ccccc1)Nc1cccc(Oc2ccc3nccn3n2)c1 | 1 nM
15 | COC(=O)c1c(-c2ccccc2)c2cc(C(=O)O)ccc2c(=O)n1Cc1ccccc1 | 75 nM
16 | Cc1ccc(NC(=O)Nc2cccc(Cl)c2)cc1-c1ccc(C(=O)Nc2ccncc2)cc1 [GSK1398468] | 50 nM
17 | Cc1ccc(C(=O)Nc2ccc(Nc3ccnc4cc(-c5ccccn5)ccc34)cc2O)cc1.Cl [GW440146] | 480 nM
18 | Fc1cc(Cl)ccc1Nc1ccnc2cc(I)ccc12 [GW551191] | 410 nM
19 | Fc1cc(Cl)ccc1Nc1ccnc2cc(-c3ccc(CN4CCCCC4)o3)ccc12 [GW560116] | 210 nM

Each molecule was assayed on PDPK1.

Row | Compound | Kd
20 | Fc1cc(Cl)ccc1Nc1ccnc2cc(-c3ccc(CN4CCCCC4)o3)ccc12 [GW560116] | > 10000 nM
21 | CCn1c(-c2ccccn2)nc2cnccc21 [SB-736398] | > 10000 nM
22 | CCCc1ccc(S(=O)(=O)NC2CCN(c3ccnc(Nc4ccc(F)cc4)n3)C2)cc1 (stereo not shown) [GSK1379715] | > 10000 nM
